Screening data from PubChem BioAssay.
DT40 TDP1 no CPT: qHTS for Inhibitors of human tyrosyl-DNA phosphodiesterase 1 (TDP1): qHTS in cells in absence of CPT | AID 686978, 2013 | 420,000 tested, 15% active | Potency, µM (titrated, usually from 46.2 µM), hits mostly inhibitors | DT40 Tdp1-/- hTDP1 cells, no CPT, ATP luminescence, 48 h; note: nearly all actives have a fitted effect of over 55% in size
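No-CPT arm: Tdp1-/-;hTDP1 DT40 cells (400/well) plus compounds, incubated ≥48 hr at 37 °C. Readout CellTiter-Glo luminescence.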
ALOX12 inh: Primary qHTS assay for inhibitors of human arachidonate 12S-lipoxygenase (ALOX12): Round 2; purified 12hLO, xylenol orange hydroperoxide absorbance; Potency, µM (series often up to 108 µM), actives largely listed as inhibitors; 580,000 tested, 1.1% active; Polyunsaturated fatty acid lipoxygenase ALOX12 (Homo sapiens), P18054
Target sequence (P18054 whole entry, looked up): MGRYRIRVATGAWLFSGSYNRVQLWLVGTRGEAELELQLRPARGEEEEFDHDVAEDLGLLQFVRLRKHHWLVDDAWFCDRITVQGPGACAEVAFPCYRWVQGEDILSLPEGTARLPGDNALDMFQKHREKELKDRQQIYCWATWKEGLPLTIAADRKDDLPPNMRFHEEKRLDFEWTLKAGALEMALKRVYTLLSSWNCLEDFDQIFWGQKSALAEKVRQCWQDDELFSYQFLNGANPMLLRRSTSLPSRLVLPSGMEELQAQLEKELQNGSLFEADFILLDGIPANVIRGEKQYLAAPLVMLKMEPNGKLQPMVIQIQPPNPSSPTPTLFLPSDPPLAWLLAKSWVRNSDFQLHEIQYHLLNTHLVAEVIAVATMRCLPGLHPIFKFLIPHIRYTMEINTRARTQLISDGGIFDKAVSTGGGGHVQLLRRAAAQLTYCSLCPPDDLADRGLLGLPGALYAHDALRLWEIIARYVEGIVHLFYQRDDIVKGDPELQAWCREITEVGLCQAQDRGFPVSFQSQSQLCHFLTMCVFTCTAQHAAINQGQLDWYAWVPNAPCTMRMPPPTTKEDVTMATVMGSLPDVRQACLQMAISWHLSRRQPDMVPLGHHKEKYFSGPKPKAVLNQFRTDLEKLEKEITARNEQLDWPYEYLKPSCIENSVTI
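Hydroperoxide product was detected by ferrous iron/xylenol orange as the 573 to 405 nm absorbance ratio. Arachidonic acid at 40 uM (final) was turned over for 30 min at room temperature by 150 nM human 12hLO, pH 7.0 Hepes buffer, after 15 min compound preincubation.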
HT1080 IDH1KD tx: qHTS for induction of synthetic lethality in tumor cells producing 2HG: qHTS for the HT-1080-IDH1KD cell line; HT-1080 IDH1 knockdown viability, ATP luminescence, 48 h; Potency, µM (top dose mostly 46.1 µM), hits mostly cytotoxic; 360,000 tested, 2% active; AID 686971, 2013
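IDH1KD HT-1080 cells, 750/well, RPMI + 5% FBS; compound pinned after 2 h settling; 48 h, 37 °C; CellTiter-Glo luminescence; % activity normalised to DMSO and no-cell wells; curves fitted, classed by r2 and efficacy.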
HT1080-NT tox: qHTS for induction of synthetic lethality in tumor cells producing 2HG: qHTS for the HT-1080-NT fibrosarcoma cell line; AID 686970, 2013; 360,000 tested, 1.6% active; HT-1080-NT fibrosarcoma viability, CellTiter-Glo ATP luminescence, 48 h; Potency, µM (titrated, usually from 46.1 µM), actives largely listed as cytotoxic;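 note: NT is the 2HG producing partner of a matched IDH1 knockdown line; nearly all actives have a fitted effect of over 55% in size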
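Read-out is CellTiter-Glo luminescence after 10 minutes at room temperature, following 48 hours' compound treatment of HT-1080-NT cells (750 cells/well, RPMI, 5% FBS, 37 degrees C).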
DT40 TDP1 CPT: qHTS for Inhibitors of human tyrosyl-DNA phosphodiesterase 1 (TDP1): qHTS in cells in presence of CPT | chicken DT40 Tdp1-/-;hTDP1 cells + 20 nM CPT, ATP luminescence, 48 h | AID 686979, 2013 | Potency, µM (doses to about 46.2 µM), hits mostly inhibitors | 420,000 tested, 12% active; note: nearly all actives have a fitted effect of over 55% in size
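Chicken DT40 Tdp1-/- cells complemented with human TDP1, 400 cells/well, exposed to compounds plus 20 nM camptothecin for at least 48 h at 37 C; viability read as ATP content by CellTiter-Glo luminescence.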
IL1B secr inh: qHTS for Inhibitors of Inflammasome Signaling: IL-1-beta AlphaLISA Primary Screen; THP-1 LPS/ATP IL-1B secretion, AlphaLISA, 16 h; hits give low values; 360,000 tested, 4.7% active; activity change, % at 57.5 µM; in the data active = activity change below about -50%; inconclusive = mostly about -30% to -49%
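THP-1 cells pretreated 1 hr with compounds (up to 57.5 uM final), then stimulated with LPS (250 ng/mL final) plus ATP (1.25 mM final); secreted IL-1B measured by AlphaLISA after 16 hr, decreased signal indicating inhibition.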
Numbers stand for hits; - = inactive; ? = inconclusive; . = not tested or not shown; [ ] = another dose, or the depositor's remark. The entries come from a sample that favours hits as a whole. Unless noted, calls come from the whole dose curve; as a rule, active = well fitted curve in the direction sought with a large enough effect; inconclusive = small, poorly fitted or top-dose-only effect, or another doubt; inactive = no such curve, though single readings can be large; an effect the other way counts as inactive or inconclusive.

SMILES	DT40 TDP1 no CPT	ALOX12 inh	HT1080 IDH1KD tx	HT1080-NT tox	DT40 TDP1 CPT	IL1B secr inh
O=S(=O)(c1ccc(Br)cc1)N1CCn2cccc2C1c1ccc(Br)cc1 (stereo not drawn)	16.4µM	-	.	.	?	.
Cc1ccccc1OCC(=O)NNC(=O)Nc1ccc(Cl)cc1	4.6µM	-	4.6µM	6.5µM	5.8µM	-
CCC(CO)Oc1cc(NCc2cccc(O)c2)c2ncn(C(C)C)c2c1 (stereo not drawn)	?	-	-	-	23µM	-
Cc1ccccc1CS(=O)(=O)CCC(=O)NCCCN1CCN(c2ccccc2F)CC1	?	-	-	-	?	-
CCc1nnc(NC(=O)CCN(c2cc(C)cc(C)c2)S(=O)(=O)c2ccc(Cl)cc2)s1	18µM	-	-	-	?	-
COC(=O)c1c(C)[nH]c(C(=O)C(C)OC(=O)c2ccc(F)cc2F)c1C (stereo not drawn)	.	-	.	.	.	.
NC(=O)Cc1c[nH]c2ncc(-c3cccc(C(F)(F)F)c3)cc12	.	-	.	.	.	.
COc1ccc(-c2cc(C(=O)N3CCN(c4cccc(C)c4C)CC3)c3ccccc3n2)cc1OC	13µM	.	-	-	?	-
COc1ccc(-c2cc(-c3ccc(O)cc3)nc(N)c2C#N)cc1OC	?	-	?	-	?	-
CC(=O)c1ccc(N2C(=O)N(CC(=O)c3ccc(F)cc3)c3ccccc3S2(=O)=O)cc1	?	-	.	.	-	.
CN(C)S(=O)(=O)c1ccc(Nc2nc(C3CC3)nc3c2nnn3Cc2ccccc2Cl)cc1	8.2µM	-	5.8µM	?	9.2µM	-
COc1ccc(CCC(=O)N2CCCCCNC(=O)[C@@H]3CCC[C@@H]32)cc1	.	-	.	.	.	.
CCOC(=O)C1=C(C)OC(n2cccc2)=C(C#N)C1c1ccc(OC)cc1 (stereo not drawn)	.	-	.	.	.	.
Cc1nc2nc3ccn(CCCN(C)C)c(=O)c3c(-c3ccccc3)n2n1	.	-	.	.	.	.
CC(=N\Nc1ccccc1)/C(=N/O)C(=O)Nc1ccccc1	-	-	-	-	-	-
COCC1CN(C)CC12CCN(S(=O)(=O)c1ccc3c(c1)CCC3)CC2 (stereo not drawn)	.	-	.	.	.	.
COc1ccc(NC(=O)N2CCC3(CC2)SCC(=O)N3Cc2ccco2)c(OC)c1	.	-	.	.	.	.
CCOC(=O)c1c(NC(=O)c2ccco2)n(C2CCCCC2)c2nc3ccccc3nc12	8.2µM	?	15.8µM	?	7.31µM	-
CNC(=O)c1ccc(CN(C)C(=O)C2CCN(C(=O)/C=C/c3ccccc3)CC2)cc1	.	-	.	.	.	.
CCN(Cc1ccccc1)c1cc2c(c3c1ccn3C)C1CCC2C1 (stereo not drawn)	23.1µM	?	-	-	23.1µM	-
Cc1cccc(NC(=O)c2ccc3c(c2)CCN3S(C)(=O)=O)c1C	-	-	-	-	-	-
CCOC(=O)c1[nH]c2c(c1C)C(=O)CC(c1ccc(OCC)c(OC)c1)C2 (stereo not drawn)	?	-	?	?	-	-
O=C(NCCN1CCOCC1)NC1(C(F)(F)F)Oc2ccc(Cl)cc2O1 (stereo not drawn)	13µM	?	-	-	?	-
COc1cccc(Nc2nc(N)nc(C(F)(F)F)n2)c1	-	-	?	-	-	-
O=C(N/N=C/c1ccccc1Cl)C1CC1	-	-	-	-	-	?
COc1ccccc1NC(=O)CN1CCN(CC(=O)Nc2ccc(Cl)c(C(F)(F)F)c2)CC1	13µM	-	23µM	?	15µM	-80
CCN(CC)c1ccc(/C=C2\SC(=O)N(C(C)C)C2=O)o1	2.1µM	.	7.3µM	16µM	0.92µM	-99
CC(=O)N1CCc2cc(S(=O)(=O)Nc3cccc(C(F)(F)F)c3)ccc21	21µM	-	?	-	18µM	-
